Each structure is given as a SMILES string. Several values for one entry are separate records, joined by “and”; a condition that tells them apart may be missing. Equal values may be shown once. About 79,000 compounds went through this panel and 15% of them were active in at least one assay; those are over-represented in the sample as a whole. The source holds several records for some structures; these can differ, active in one and inactive in another. Activity calls are given as the source filed them. Cut-off read from the data, not from the text of the source: active = growth inhibition above about 70%; inactive = the rest.

The nature of the test: NCI Yeast Anticancer Drug Screen. Data for the mlh1 rad18 strain (AID 175). The following applies: S. cerevisiae mlh1 rad18 strain growth inhibition; at 50.0 µM; stronger effect = higher value. The method, boiled down:
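Cells of a genetically altered yeast strain, deficient in DNA damage repair, were treated with compound. Their growth was then compared with that of vehicle-treated cultures to give inhibition.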
Take `O=[N+]([O-])c1cc[n+]([O-])cc1`: the growth inhibition is 26.8% (inactive) and 87.5% (active).

For the compound `CC1(C)CC(=O)C(/C=N/c2nc(-c3ccccc3)cs2)=C(O)C1`, the growth inhibition is 97% (active). To `Nc1nc(N)c2nc(CNc3ccc(C(=O)NC(CCC(=O)O)C(=O)O)cc3F)cnc2n1` (stereo not given) belongs -2.7% (inactive); to `COC(=O)CC1(O)C(/C=C/c2ccccc2)C(C(=O)OC)C(=O)C(C(=O)OC)C1C(=O)OC` (stereo not given), 85.3% (active). For the compound `CC(C)(C)c1ccc(NS(=O)(=O)c2ccc(N)cc2)cc1`, the growth inhibition is 97.2% (active). With `CCN(CC)CCNc1ccc([N+](=O)[O-])c2nc3ccccc3c(N)c12` the figure was 85.2% (active). To `CCCCN(CCCC)C(=O)/C=C/c1ccccc1` belongs 81.2% (active). With `O=c1[nH]c(-c2ccccc2)nc2c1sc1nc3ccccc3n12` the figure was -23.4% (inactive); with `O=[N+]([O-])c1ccc2c(c1)/C(=N/N=C1c3ccccc3Cc3ccccc31)c1cc([N+](=O)[O-])cc([N+](=O)[O-])c1-2`, 82.5% (active). Turning to `CC(C)C(C)/C=C\C(C)C1CCC2C3=CC=C4CC(O)CCC4(C)C3CCC21C` (stereo not given), the growth inhibition was 86.5% (active).

On to `O=C1Nc2ccc(Br)cc2C1=Nc1ccc2c(c1)OCO2`, for which the growth inhibition is 6.7% (inactive). With `CCCCOCn1c(=O)[nH]c(=O)c2cc(Br)ccc21` the figure was 26.9% (inactive); with `Cc1ccc(S/C(=C\C(=O)O)c2ccccc2)cc1`, 38% (inactive); with `O=[N+]([O-])/C=C/c1cc(Cl)c(/C=C/[N+](=O)[O-])cc1Cl`, 56.4% (inactive). To `Cc1cc(S(=O)(=O)Nc2nnc3cnc4ccccc4n23)c(S)cc1Cl` belongs 15.2% (inactive).

These data come from PubChem BioAssay (NCI).
